Bioassay records deposited in PubChem by several laboratories.
Mdm2-MdmX inh = inhibitors of human Mdm2/MdmX interaction; O15151+Q00987; SaOS-2 split-luciferase Mdm2/MdmX complementation, luminescence; inhibition, % at 8 µM; hit rate 3% among 330,000;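 active means inhibition of at least 50% at 8 µM in the primary screen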
Target sequence (O15151 whole entry, looked up): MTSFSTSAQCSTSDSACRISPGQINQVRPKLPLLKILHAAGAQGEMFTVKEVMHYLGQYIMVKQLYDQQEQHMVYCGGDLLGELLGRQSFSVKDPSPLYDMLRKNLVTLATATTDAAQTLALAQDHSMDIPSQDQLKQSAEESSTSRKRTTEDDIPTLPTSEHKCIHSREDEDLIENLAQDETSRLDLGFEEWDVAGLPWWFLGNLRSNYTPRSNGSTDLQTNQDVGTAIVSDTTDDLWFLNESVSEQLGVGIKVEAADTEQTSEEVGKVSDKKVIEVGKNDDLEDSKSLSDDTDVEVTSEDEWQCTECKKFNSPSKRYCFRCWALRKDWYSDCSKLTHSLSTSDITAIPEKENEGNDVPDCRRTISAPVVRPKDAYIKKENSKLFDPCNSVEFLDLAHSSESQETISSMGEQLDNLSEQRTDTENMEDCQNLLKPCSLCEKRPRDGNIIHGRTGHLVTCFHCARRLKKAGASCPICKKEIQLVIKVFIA
Target sequence (Q00987 whole entry, looked up): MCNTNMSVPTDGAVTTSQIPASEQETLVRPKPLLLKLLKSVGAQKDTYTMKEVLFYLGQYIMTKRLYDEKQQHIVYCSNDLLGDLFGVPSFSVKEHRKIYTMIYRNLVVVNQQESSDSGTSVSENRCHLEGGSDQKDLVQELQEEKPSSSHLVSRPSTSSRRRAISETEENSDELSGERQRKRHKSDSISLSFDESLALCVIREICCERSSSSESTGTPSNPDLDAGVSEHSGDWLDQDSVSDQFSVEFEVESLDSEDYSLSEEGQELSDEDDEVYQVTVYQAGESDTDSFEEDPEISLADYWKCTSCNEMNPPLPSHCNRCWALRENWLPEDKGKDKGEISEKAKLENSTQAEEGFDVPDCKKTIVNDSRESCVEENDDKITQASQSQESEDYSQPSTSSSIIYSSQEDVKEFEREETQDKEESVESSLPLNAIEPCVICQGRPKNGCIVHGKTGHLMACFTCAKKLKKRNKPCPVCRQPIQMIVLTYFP
Peg3 promoter = inhibitors of Peg3 promoter; inhibition, % at 20 µM; hit rate 1.7% among 360,000; HeLa PEG-Prom luciferase reporter, luminescence, overnight;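 active means inhibition of at least 50% at 20 µM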
LGR2 antag = blocks bursicon-induced cAMP signaling via Drosophila LGR2; AID 720647; inhibition, % at 9.99 µM; hit rate 0.35% among 380,000; HEK293 LGR2, CRE-luciferase, bursicon-stimulated, 4 h;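 active means drop in luminescence signal, shown as inhibition above about 50% in the replicate tests, limit read from the data, passing the limit was not always enough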;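 further: agonist challenge used bursicon conditioned medium at about half maximal strength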
CF NFkB inh = cystic fibrosis NF-kB activation inhibition | KKLEB NF-kB-GFP reporter, PAF-induced, GFP fluorescence overnight | AID 588850 | inhibition, % at 5 µM | hit rate 0.86% among 360,000;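 active means at least 50% inhibition at 5 µM, scaled per plate between neutral and stimulator controls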;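 further: PAF is a Pseudomonas aeruginosa culture filtrate used as stimulus; plate controls were PAF-stimulated DMSO wells for no effect and unstimulated DMSO wells for full effect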
HSP90 refold inh = HSP90 refolding inhibition in rabbit reticulocyte lysate | luciferase refolding luminescence, 3 h | inhibition, % at 5.6 µM | hit rate 0.91% among 290,000;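 active means inhibition above the screen-wide mean plus 3 SD, computed separately per campaign, cut at about 16% in these data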;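 further: 0% = DMSO wells and 100% = 60 µM geldanamycin wells; inhibitors lower the luminescence because luciferase stays unfolded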
KKLEB cytotox = CF airway cell cytotoxicity counter-screen | KKLEB CF airway cells viability, ATPlite luminescence, overnight; hits give low values; cells stimulated with P. aeruginosa culture filtrate | hit rate 0.36% among 360,000 | activity change (cytotoxicity), % at 5 µM;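 active means corrected activity change at or below -50% at 5 µM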
Active calls of the source: *; . = no result given. The list is not random: actives were taken first. Their share in the collection is about 3.6%.

SMILES	Mdm2-MdmX inh	Peg3 promoter	LGR2 antag	CF NFkB inh	HSP90 refold inh	KKLEB cytotox
O=C(C1CCC1)N1CC[C@@H]2[C@H](CO)Nc3ccc(Br)cc3[C@@H]21	.	.	1	.	.	.
CC(C)(c1ccccc1)c1ccc(OCC2CO2)cc1 (configuration not stated)	7	-12	-5	3	-1	5
COc1ccccc1C#Cc1cnc2c(c1)C(=O)N([C@H](C)CO)C[C@H](C)[C@@H](CN(C)C(=O)CC1CC1)O2	.	.	-3	.	.	.
CCOc1ccccc1N1CCN(c2ncnc3scc(-c4ccc(OC)cc4)c23)CC1	49	59*	43	36	7	-8
O=C(C[C@H]1CC[C@@H](NC(=O)c2cccc(F)c2)[C@H](CO)O1)NCc1ccc(Oc2ccccc2)cc1	.	.	-18	.	.	.
O=C(NCCC1=CCCCC1)c1ccc(F)cc1	-91	-88	8	-3	38*	1
Cc1nc(N2CCN(C)CC2)c2sc(=S)n(-c3ccccc3)c2n1	4	-37	1	-11	-1	4
O=[N+]([O-])c1cccc(S(=O)(=O)Nc2nc3ccccc3nc2Nc2cccc(S(=O)(=O)N3CCCCC3)c2)c1	.	50	34	61*	3	-55*
CCOC(=O)[C@]12CCCC=C1N(Cc1cccc3ccccc13)C(=O)[C@H](CC(=O)NCc1ccc(OC)c(OC)c1)C2	.	.	40*	.	.	.
COc1cccc(Nc2nc(C(N)CCc3ccccc3)cs2)n1 (configuration not stated)	.	109*	3	41	.	-30
O=C(/C=C\c1ccc(-c2ccccc2)o1)c1ccccc1	31	80*	-66	6	-3	-10
CCNC(=O)C[C@H]1CC[C@H](NC(=O)C2CCOCC2)[C@H](CO)O1	.	.	4	.	.	.
COC(=O)c1ccccc1Sc1ncnc2onc(C)c12	13	101*	28	38	6	0
N=c1n(CCN2CCCCC2)c2ccccc2n1CC(=O)c1ccc(Cl)c(Cl)c1	42	34	1	15	3	-19
COc1ccc(C(CNC(=O)Cc2cc(OC)c(OC)c(OC)c2)N2CCCC2)cc1 (configuration not stated)	-33	0	.	-4	2	0
O=C(Nc1nc(-c2ccccc2)cs1)Nc1ccc(F)cc1F	45	-80	-24	2	-3	0
C[C@@H]1CCCCO[C@H](CN(C)C(=O)c2ccccc2)[C@H](C)CN([C@@H](C)CO)C(=O)c2cc(NC(=O)CCCCCC(=O)Nc3ccccc3N)ccc2O1	.	.	18	.	.	.
CCCNC(=O)N(C)C[C@H]1Oc2cc(-c3ccncc3)ccc2S(=O)(=O)N([C@@H](C)CO)C[C@@H]1C	.	.	-31	.	.	.
Cc1ccccc1Oc1cc(-n2ncc(Cl)c(Cl)c2=O)ncn1	.	105*	101*	96*	-4	-100*
CCOc1ccccc1Nc1nnc(SCc2nnc(-c3cc(OC)c(OC)c(OC)c3)o2)s1	14	65*	13	-4	-2	-2
Cc1ccccc1CN1C(=O)c2ccccc2S1(=O)=O	28	1	-9	-2	2	14
CCOC(=O)c1ccc(NC(=O)C2CCN(S(=O)(=O)c3ccccc3)CC2)cc1	-18	30	7	-5	-4	16
Cc1ccc(NC2=C(Cl)C(=O)c3ccccc3C2=O)cc1	.	96*	-25	16	4	6
C=CCNC(=O)CSc1nnc(-c2ccccc2Br)n1-c1cccc(C(F)(F)F)c1	8	52*	6	5	-3	8
Cc1ccnc(NC(=O)c2cc3ccccc3o2)c1	22	51*	77*	0	.	-41
SMILES	Mdm2-MdmX inh	Peg3 promoter	LGR2 antag	CF NFkB inh	HSP90 refold inh	KKLEB cytotox
Cc1ccc(N/C=C/C(=O)c2cccs2)cc1	-134	15	75*	-30	-5	-54*
CNC(=O)C1=C(C)Nc2nc3ccccc3n2C1c1ccc(F)cc1 (configuration not stated)	13	13	2	7	0	-3
CO[C@H]1CN(C)C(=O)c2ccc(NC(C)=O)cc2OC[C@H](C)N(Cc2ccncc2)C[C@H]1C	.	.	3	.	.	.
C[C@H]1CN([C@@H](C)CO)C(=O)Cc2cc(NC(=O)Cn3cnnn3)ccc2O[C@@H]1CN(C)Cc1ccccc1	.	.	10	.	.	.
NCC[C@@H]1CC[C@@H](NC(=O)C2CCC2)[C@H](CO)O1	.	.	1	.	.	.
CC(C)(C)C(=O)Cn1ncc(N2CCCC2)c(Br)c1=O	14	-168	.	-3	-1	15
C[C@@H]1CN([C@H](C)CO)S(=O)(=O)c2ccc(-c3ccc(F)cc3)cc2O[C@H]1CN(C)C(=O)C1CCC1	.	.	17	.	.	.
CC[C@]12c3[nH]c4ccc(Cl)cc4c3CCN1C(=O)[C@@H](CC(=O)NC(C)(C)C)C[C@@H]2C(=O)N1CCN(C(=O)c2ccco2)CC1	45	10	-12	8	.	10
Cc1ccc(C(=O)NNC(=O)CSc2nnc3c(n2)[nH]c2ccc(F)cc23)cc1	7	55*	.	-16	-4	-6
COc1cc(CNCCCN2CCOCC2)ccc1OCC(=O)Nc1cccc(C(F)(F)F)c1	44	12	-38	19	-5	-16
COc1ccc(-c2cn(CC[C@H]3CC[C@@H](NC(=O)NC(C)C)[C@@H](CO)O3)nn2)cc1	.	.	-6	.	.	.
C(=Cc1c[nH]c2ccccc12)c1nccc2ccccc12	.	-92	94*	-249	.	-55*
O=C(/C=C/Nc1ccc(F)cc1F)c1cccs1	-207	12	79*	-13	-3	-68*
O=C(N/N=C/c1ccc(O)c(O)c1)c1cccc(S(=O)(=O)N2CCCCC2)c1	-3	-1	9	-11	0	8
O=Nc1c(O)c2ccccc2c2ccccc12	.	96*	82*	89*	.	-88*
Cn1cnc([N+](=O)[O-])c1Sc1nc(N)nc2c1ncn2C1CC(O)C(CO)O1 (configuration not stated)	.	50*	-16	2	.	9
CC(C)NC(=O)Nc1cccc2c1O[C@@H](CN(C)S(=O)(=O)c1ccc(F)cc1)[C@H](C)CN([C@H](C)CO)C2=O	.	.	-16	.	.	.
COc1ccc(C(C(=O)NC2CCCCC2)N(Cc2ccco2)C(=O)c2snc(C(N)=O)c2N)cc1 (configuration not stated)	18	58*	9	8	2	-14
CCCOc1ccc(C(=O)c2ccccc2C(=O)OC2CCOC2=O)cc1OCCC (configuration not stated)	23	9	3	2	.	6
COc1ccc(CC(N)c2csc(NC(=O)c3cccc(OC(F)(F)F)c3)n2)cc1 (configuration not stated)	.	94*	-4	-1	.	-9
N#Cc1ccc(/C=C/C(=O)c2ccccc2)cc1	35	98*	9	17	-1	1
COc1cccc(CNC(=O)C2=Cc3cccc(OC)c3OC2)c1	13	58*	.	18	2	-1
